Screening results as filed in PubChem.
This is a sample that favours compounds with a hit; in the whole collection about 3.4% have one here.
HIF-2a block – HIF-2a reporter inhibitors, primary screen, luminescence, 786-0 RCC cells | 786-0 RCC cells HIF-2a reporter, luciferase luminescence, overnight | inhibition, % at 18.8 µM | 360,000 tested, 0.72% active | AID 624352, 2012;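 active means inhibition of the luminescence signal of 40% or more relative to plate controls, in a single-dose primary screen at 18.75 µM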
Shn3 3UTR inh – reduction of Shn3 3'UTR firefly luciferase signal, primary screen, Schnurri-3 inhibitor project, cell-based, Clone20 osteoblasts, set 2; Clone20 osteoblast Shn3 3'UTR firefly luciferase, 24 h; inhibition, % at 12.5 µM; 360,000 tested, 0.52% active; AID 588674, 2011;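 active means mean inhibition of at least 75% with every replicate also reaching 75%; inconclusive means mean inhibition at least 75% but some replicate below; inactive means mean inhibition below 75%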
TWEAK-Fn14 inh – inhibitors of TWEAK-Fn14 signaling, primary screen, luciferase reporter cells, uHTS | TWEAK-stimulated Fn14 reporter cells, luciferase luminescence, 8 h | inhibition, % at 10 µM | 360,000 tested, 2% active; in the data active means inhibition above about 50%
TROY NFkB inh – inhibitors of TROY-driven NF-kB signaling, primary screen, Q293 LMP1-TROYcd cells, NF-kB luciferase, uHTS; inhibition, % at 10 µM; Q293 LMP1-TROYcd NF-kB luciferase reporter, 4 h; 360,000 tested, 0.98% active;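 active means compounds whose plate-normalised and pattern-corrected inhibition of the luciferase reporter signal at the single screening dose is 50% or more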
EBV LMP1 NFkB – EBV LMP1-driven NF-kappaB luciferase reporter inhibitors, primary screen, cell-based, luminescence, single point; AID 504558, 2011; 350,000 tested, 0.69% active; inhibition, % at 12.5 µM; LMP1-induced NF-kappaB luciferase reporter cells; in the data active means inhibition above about 41%; inconclusive means no clear call, values can overlap the other calls
MITF TRPM1 inh – inhibitors of MITF-dependent TRPM1 promoter reporter, primary screen, cell-based, SK-MEL-5, single point, luciferase; 330,000 tested, 0.83% active; inhibition, % at 12.5 µM; SK-MEL-5 TRPM1 promoter luciferase, 24 h;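 active means mean inhibition across replicates of 60% or more, whatever share of single replicates reaches that level; inconclusive means some that reach 60%, reason not given; inactive means mean inhibition across replicates below 60%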
Hits are given with their value; n = inactive; u = inconclusive; x = no result given.

SMILES	HIF-2a block	Shn3 3UTR inh	TWEAK-Fn14 inh	TROY NFkB inh	EBV LMP1 NFkB	MITF TRPM1 inh
CN(C)c1ccc(-c2cc(O)c3ncccc3c2)cc1	n	n	n	n	n	n
CCN(C[C@H]1N[C@@](CC)(C(=O)OC)[C@H]2C(=O)N(C)C(=O)[C@@H]12)S(=O)(=O)c1ccc(C(C)(C)C)cc1	n	n	53.7	n	n	n
COc1ccc(OC)c(CCNC(=O)CCn2nc(C)c3c(C)n(-c4ccccc4)nc3c2=O)c1	n	n	n	n	54.9	n
CC(=O)Nc1ccc(S(=O)(=O)N2CCC(C(N)=O)(N3CCCCC3)CC2)cc1	n	n	n	n	n	n
COC(=O)c1ccc2nc(C(C)(C)C)c(Cc3ccc(OC)cc3C)n2c1	n	n	n	n	x	x
COCCn1c(C)cc(C(=O)CN2C(=O)C(=O)N(CCC3=CCCCC3)C2=O)c1C	n	n	n	n	n	x
COc1ccc(C(=O)OCC(=O)c2c[nH]c3ccccc23)c(OC)c1	n	n	n	n	n	n
COc1ccc(Nc2cnn(-c3nc4ccccc4s3)c(=O)c2Cl)cc1	n	n	n	n	n	n
Cc1ccc(C)c(OCCC(=O)OCC(=O)NNC(=O)c2ccccc2)c1	n	n	n	n	n	n
O=c1cc(N=Nc2ccc(Cl)cc2)[nH]c(=O)[nH]1	n	n	58.3	n	n	n
CN(Cc1cc(Cl)cc(Cl)c1)CC(C(=O)c1ccccc1)c1ccccc1 (stereo unspecified)	n	n	n	n	n	84
Cc1cc(C)c(NC(=O)CN(C)CC(=O)Nc2cccc(S(=O)(=O)N(C)c3ccccc3)c2)c(C)c1	n	n	53.3	n	n	n
CC[C@@H]1CCC[C@@H](O)[C@@H](C)C(=O)O[C@H](C)[C@@H](C)C/C=C(C)/C(OC)=C\C(=O)N(C)C([C@@H](C)CC)C(=O)N(C)[C@@H](C(C)C)C(=O)N(C)[C@@H](COC)C(=O)N2CCC[C@H]2C(=O)N(C)[C@@H](C(C)C)C(=O)N2CCC[C@H]2C(=O)O1 (stereo partly specified)	n	n	77.4	n	x	x
OC[C@@H]1CN(Cc2ccc(-c3ccccc3)cc2)C[C@H](n2cnc3c(N4CCCC4)ncnc32)O1	n	n	n	n	x	x
COc1ccc2[nH]c3c(c2c1)CCn1c-3nc2ccccc2c1=O	n	n	51.4	n	n	n
COc1ccc(C2CC(O)(c3ccccc3)Oc3cc(OC)c(OC)c(OC)c32)cc1 (stereo unspecified)	n	n	n	n	n	n
C[C@@H]1CC[C@]2(C(=O)O[C@@H]3O[C@H](CO)[C@@H](O)[C@H](O)[C@H]3O)CC[C@]3(C)C(=CCC4[C@@]5(C)CC[C@H](O[C@@H]6OC[C@H](O)[C@H](O[C@@H]7O[C@H](CO)[C@@H](O)[C@H](O)[C@H]7O)[C@H]6O)C(C)(C)C5CC[C@]43C)C2[C@]1(C)O (stereo partly specified)	n	n	n	n	n	n
CC(=O)N1CCN(Cc2cc(=O)oc3ccccc23)CC1	n	n	n	n	x	x
COc1ccc(-c2cc(=O)c3c(O)c(OC)c(O)cc3o2)cc1	n	n	54	n	n	x
CN1C(=O)N(C)c2ccc(Br)c3cccc1c23	n	n	n	64.8	n	n
COc1cccc(CN(C)C(=O)c2cc(S(=O)(=O)N3CCCC3)ccc2C)c1OC	n	n	n	n	n	n
CSc1nc(N)nc(SCC(=O)C23CC4CC(CC(C4)C2)C3)c1C#N	n	n	93	54	69	n
O=C(Nc1cc(Sc2ccccn2)cc([N+](=O)[O-])c1)c1cccc(F)c1	n	n	65	n	n	n
O=C(Nc1cccc2ccccc12)NC1CCCCC1	n	n	n	n	n	n
CCn1cc(C(=O)NCc2ccco2)c(=O)c2cc(S(=O)(=O)N3CC(C)CC(C)C3)ccc21 (stereo unspecified)	n	85	n	n	n	n
SMILES	HIF-2a block	Shn3 3UTR inh	TWEAK-Fn14 inh	TROY NFkB inh	EBV LMP1 NFkB	MITF TRPM1 inh
CC1(C(=O)Nc2ccc3c(c2)OCCO3)CCN1C(=O)Cc1ccc(-c2ccccc2)cc1 (stereo unspecified)	n	n	74	n	x	x
CCOc1ccccc1NC1=C(Cl)C(=O)N(c2ccc(OC)cc2)C1=O	n	n	n	n	n	n
Cc1cccc(C(=O)n2c(=S)nc3ccccn32)c1	n	n	76.8	n	n	n
O=C(Nc1nccc(-c2cccs2)n1)c1ccccc1Cl	n	n	n	n	n	n
Cc1ccc(/C=C2\SC(=S)N(CCCC(=O)Nc3nccs3)C2=O)cc1	48	n	n	n	n	n
O=c1cc(-c2ccccc2Cl)oc2c([N+](=O)[O-])c(O)cc(O)c12	n	n	96.2	51.5	n	n
CCc1nc2ccc(C(=O)NCCc3c[nH]c4ccccc34)cn2c1N(C=O)CCC(C)C	n	n	n	n	x	x
